# Source: PubChem BioAssay (NCI)
# Compounds without any hit were thinned out: in the full panel of roughly 83,000, 20% have a hit.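 Treatment: one concentration, 48 hours, 96-well format. Scoring: percent growth, with anything below 10 considered active.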 A number with no mark means an inactive call. Calls of active or inactive are those of the source.
# Test system: HL-60(TB) leukemia
# Assay: NCI-60 one-dose screen, 48 h (100 = growth as untreated, 0 = no growth, -100 = all killed)
# Conditions: 10 µM unless noted
row,SMILES,growth
1,COc1ccc(-c2cc(C(=O)Nc3ccc(C)cc3)nc3[nH]c(=O)sc23)cc1,51.8%
2,COc1cc2c(cc1[N+](=O)[O-])-c1ccc([N+](=O)[O-])cc1/C2=N/NC(N)=S,88.3%
3,CN(C)CSc1nc2ccccc2s1,101%
4,CCc1ccc(NC(=O)N[C@@H](Cc2cc(F)cc(F)c2)C(=O)N[C@@H]2C(=O)N3C[C@H](O)C[C@H]3C(=O)N3CCOC[C@H]3C(=O)N[C@@H](C)C(=O)N3C[C@H](C)C[C@H]3C(=O)O[C@H]2C)cc1,23.8%
5,Cc1cc2c(C(C)C)c(O)c(O)c(C=NCc3ccoc3)c2c(O)c1-c1c(C)cc2c(C(C)C)c(O)c(O)c(C=NCc3ccco3)c2c1O,9.25% (active)
6,O=C(Nc1ccc(OS(=O)(=O)c2ccc(F)cc2)cc1)C12CC3CC(CC(C3)C1)C2,52.7%
7,Nc1ccc(C2=NNC(=O)Cc3cc4c(cc32)OCCO4)cc1Cl,7.27% (active)
8,COc1ccc(-c2csc(NC(=O)CO[N+](=O)[O-])n2)cc1,107%
9,Cc1c(O)c(=O)ccn1-c1nc2ccccc2s1,98.3%
10,C=C1CC[C@@H]2C(C)(C)[C@@H](O)CC[C@@]2(C)[C@@H]1COc1ccc2ccc(=O)oc2c1,69.1%
11,Cc1cc2c(c(C)c1Cl)C(=O)/C(=C/c1ccco1)O2,97.5%
12,c1ccc(Sc2ncccn2)nc1,100%
13,COC(=O)[C@]12CC[C@@H](C)[C@H](C)[C@@H]1C1=CC[C@@H]3[C@@](C)(CC#N)C4=C(C[C@@]3(C)[C@]1(C)CC2)OC[C@]4(C)C=O,-10.8% (active)
14,Cc1nc2sc(C(=O)Nc3cccc(Cl)c3C)c(N)c2cc1C(O)c1ccccc1 (stereo not given),-42.3% (active)
15,CCOC(=O)Oc1c(OC)cc(C(=O)c2ccc(OC)c(O)c2OC)cc1OC,-32.6% (active)
16,CCOC(=O)c1c(Cl)c2c(n1Cc1ccc(OC)cc1)-c1oncc1CCC2,78.9%
17,CCN1CCN(CC(=O)Nc2ccc(-c3cn4c(n3)sc3cc(Oc5ccnc(C(=O)NC)c5)ccc34)cc2)CC1,-35.4% (active)
18,COc1nc2c(c(=O)n1C)N=C1c3ccccc3C(=O)C1C(c1ccccc1)N2 (stereo not given),112%
19,CC(C)CCNCC(O)Cn1c2ccccc2c2ccccc21 (stereo not given),-14.8% (active)
20,O=c1c2c3c(sc2n2c(-c4cc(-c5ccccc5)nn4-c4ccccc4)nnc2n1Cc1ccccc1)CCCC3,50.7%

row,SMILES,growth
1,O=C1Nc2ccc(Cl)cc2/C1=N/c1nc(-c2ccc(F)cc2)cs1,-36.7% (active)
2,CCOC(=O)C1=C(C)NC(=O)NC1c1c(Cl)n(CCCl)c2ccccc12 (stereo not given),117%
3,COC(=O)C1CCc2sc3ncnc(Nc4cn[nH]c4C(=O)Nc4ccc(CN5CCN(C)CC5)cc4)c3c21 (stereo not given),-28.8% (active)
4,COc1cc2c(c(OC)c1OC)C(=O)CC(c1cccc(C(=O)Nc3ccc(C#N)cc3)c1)O2 (stereo not given),47%
5,COc1cccc(-c2nn(-c3ccccc3)cc2-c2ccnc(NCCNC(=O)Nc3ccccc3)c2)c1,19.9%
6,O=[N+]([O-])c1ccccc1Sc1ccccc1[N+](=O)[O-],111%
7,C=CC(=O)NCCOc1cccc(Nc2cc(NCCCNC(=O)C3CCC3)c(Br)cn2)c1,-55% (active)
8,CCOc1ccc(N=C(C)Nc2ccc(OCC)cc2)cc1,76.4%
9,Cc1cc(CSc2ccccc2C(=O)N2CC=C(c3ccccc3)CC2)on1,87.7%
10,Cc1ccccc1-c1cc(Cc2ccccc2O)c(=O)[nH]n1,84.1%
11,COc1ccc2nc(N/N=C(\C)c3ccccn3)cc(C)c2c1,-64.7% (active)
12,Nc1c(C(=O)Nc2ccncc2)sc2nc3c(cc12)CCCCCCCC3,-54.9% (active)
13,COC(=O)[C@H](C)NC(=O)[C@@H](OC)[C@@H]1Cc2cc3cc(OC4CC(OC5CC(O)C(O)C(C)O5)C(O)C(C)O4)c(C)c(O)c3c(O)c2C(=O)[C@H]1OC1CC(OC2CC(OC3CC(C)(O)C(O)C(C)O3)C(O)C(C)O2)C(O)C(C)O1 (stereo not given in full),20.8%
14,CCOC(=O)C1=C(C)NC(=O)NC1c1cc(=O)oc2ccc(C)cc12 (stereo not given),97.6%
15,O=C1c2ccccc2C(=Cc2ccccc2)c2ccccc21,-1.29% (active)
16,COc1ccc(C2=NNC(c3sc(Cl)nc3Cl)C2)cc1 (stereo not given),85.8%
17,CC[C@@H]1O[C@H](O[C@@H](c2cnc[nH]2)[C@H](NC(=O)c2nc([C@H](CC(N)=O)NC[C@@H](N)C(N)=O)nc(N)c2C)C(=O)N[C@H](C)[C@H](O)[C@H](C)C(=O)N[C@@H](C(=O)NCCc2nc(-c3nc(C(=O)NCCCCN=C(N)N)cs3)cs2)[C@@H](C)O)[C@H](O[C@@H]2O[C@H](CO)[C@H](O)[C@H](OC(N)=O)[C@@H]2O)[C@H](C)[C@@H]1C,84.4%
18,CC1SC(c2cccc(Oc3ccccc3)c2)N(CCc2cccs2)C1=O (stereo not given),-21.9% (active)
19,CO[C@H]1C[C@@H]2CC[C@@H](C)[C@@](O)(O2)C(=O)C(=O)N2CCCC[C@H]2C(=O)O[C@H]([C@H](C)C[C@@H]2CC[C@@H](OP(C)(C)=O)[C@H](OC)C2)CC(=O)[C@H](C)/C=C(\C)[C@@H](O)[C@@H](OC)C(=O)[C@H](C)C[C@H](C)\C=C/C=C/C=C/1C,76.4%
20,CN1C(=O)/C(=C2\SC(=Nc3ccccc3)N(Nc3ccccc3)C2=O)c2ccccc21,108%
